Bioassay records deposited in PubChem BioAssay by National Center for Advancing Translational Sciences (NCATS).
Sampled rows, rich in hits. Any-hit rate of the full collection: about 11%.
Tau fluor counter – Counterscreen qHTS for Inhibitors of Tau Fibril Formation, Fluorescence Polarization | tau K18 P301L Alexa594 fluorescence, heparin fibrillization | Potency, µM (series often up to 57.7 µM), inactives show at the highest dose activity change, negative = decrease | 0.93% of 280,000 active | AID 1463, 2008; also: potency is read from the fitted curve at half-maximal effect; nearly all actives have a fitted effect of over 55% in size
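Human K18 P301L tau (15 uM unlabeled plus 0.24 uM Alexa 594-labeled, final) in 100 mM sodium acetate pH 7 was mixed with compound and 20 uM heparin and incubated 6 hr at 37 C.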
G9a inh – qHTS Assay for Inhibitors of Histone Lysine Methyltransferase G9a | 8.8% of 350,000 active | Potency, µM (series often up to 102 µM), for the others: at the top dose activity, negative = inhibition, most hits filed as inhibitors | G9a H3K9 monomethylation, AlphaScreen, 2 h | AID 504332, 2011; also: potency is read from the fitted curve at half-maximal effect; nearly all actives have a fitted effect of over 75% in size
Target sequence (Q96KQ7 913-1193 limits assumed): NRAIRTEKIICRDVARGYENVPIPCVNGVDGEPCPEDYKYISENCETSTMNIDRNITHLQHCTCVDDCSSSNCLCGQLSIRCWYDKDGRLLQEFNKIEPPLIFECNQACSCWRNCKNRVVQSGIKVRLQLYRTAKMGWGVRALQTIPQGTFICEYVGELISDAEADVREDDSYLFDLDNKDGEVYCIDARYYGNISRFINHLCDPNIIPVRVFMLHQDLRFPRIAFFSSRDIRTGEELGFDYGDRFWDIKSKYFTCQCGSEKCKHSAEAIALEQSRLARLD
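Quantitative HTS format: methyltransferase activity on a biotin-tagged H3K9 peptide is measured by AlphaScreen, using a rabbit anti-monomethyl-H3K9 antibody with streptavidin donor and anti-IgG acceptor beads. Final levels are 20 nM enzyme, 500 nM peptide, 20 uM SAM; 2 h RT.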
Coupling enz – qHTS Assay for Inhibitors of Fructose-1,6-bisphosphate Aldolase from Giardia Lamblia: Coupling assay counterscreen | coupling enzyme system counterscreen, AmpLite Red fluorescence | activity change, negative = inhibition, % at 58.2 µM, hits read low | 0.67% of 290,000 active | AID 2472, 2010; in the data active = activity change below about -30%
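Counterscreen of the coupled detection system alone, without aldolase: glyceraldehyde-3-phosphate coupling enzymes plus AmpLite Red readout. Compounds at 57.5 uM final, 10 min RT preincubation, 20 min RT reaction, fluorescence 525/598 nm.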
Tau ThT inhib – qHTS for Inhibitors of Tau Fibril Formation, Thioflavin T Binding; recombinant tau K18 P301L, heparin-induced fibrillization, ThT fluorescence; Microtubule-associated protein tau (Homo sapiens), P10636; 2.1% of 270,000 active; Potency, µM (highest dose often 57.4 µM), for the others: top-dose activity, negative = inhibition, most hits filed as inhibitors; also: potency is read from the fitted curve at half-maximal effect; nearly all actives have a fitted effect of over 55% in size
Target sequence (P10636 561-689 P618L limits assumed): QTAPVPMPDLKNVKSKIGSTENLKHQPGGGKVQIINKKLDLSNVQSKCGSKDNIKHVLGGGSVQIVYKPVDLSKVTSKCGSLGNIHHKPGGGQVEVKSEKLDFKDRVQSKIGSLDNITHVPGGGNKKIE
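K18 P301L tau (15 uM + 0.24 uM Alexa 594-tagged), heparin 20 uM, NaOAc pH 7, 6 h 37 C; ThT 30 uM, 1 h RT, ex 450/em 510 nm.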
Sfp inh – qHTS Assay for Inhibitors of Bacillus subtilis Sfp phosphopantetheinyl transferase (PPTase). AID 1490, 2009. Potency, µM, for the others: largest response in the series, negative = inhibition, actives largely listed as inhibitors. Biochemical Sfp PPTase activity, qHTS. 3.5% of 310,000 active. 4'-phosphopantetheinyl transferase ffp (Bacillus subtilis), Q9F4F7;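 also: the enzyme is Sfp with the accession as filed and its product quenches rhodamine fluorescence; potency is read from the fitted curve at half-maximal effect; 0% = enzyme reaction without inhibitor and -100% = no enzyme wells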
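Fluorescence-quenching assay: 15 nM Sfp-PPTase preincubated 15 min at room temperature with compound, then 5 uM rhodamine-CoA and 12.5 uM BHQ-2-labelled YbbR peptide added. Fluorescence (ex 525/em 598 nm) read at start and after 30 min; difference gives rate.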
Tau fibril FP – qHTS for Inhibitors of Tau Fibril Formation, Fluorescence Polarization; Microtubule-associated protein tau (Homo sapiens), P10636; K18 P301L tau heparin fibrillization, Alexa594 FP, 6 h; Potency, µM (top dose mostly 57.7 µM), inactives show top-dose activity, negative = inhibition, hits mostly inhibitors; 0.39% of 280,000 active; also: potency is read from the fitted curve at half-maximal effect; nearly all actives have a fitted effect of over 55% in size
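Heparin (20 uM) drove fibril formation of recombinant tau K18 P301L, 15 uM unlabeled with 0.24 uM Alexa 594 label, for 6 hr at 37 C in 100 mM sodium acetate pH 7. Fluorescence polarization (555/632 nm) read 1 hr after 30 uM ThT.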
* hit, by the source's call; ? = inconclusive; nt = not tested or not shown; [ ] = dose if it differs, or a comment. Unless noted, calls follow the shape of the dose curve; as a rule, active = well fitted curve in the direction sought with a large enough effect; inconclusive = small, poorly fitted or top-dose-only effect, or another doubt; inactive = no such curve, though single readings can be large; an effect the other way counts as inactive or inconclusive. Unless noted, % is scaled to controls: 0 for no effect and ±100 for the full control effect.

SMILES | Tau fluor counter | G9a inh | Coupling enz | Tau ThT inhib | Sfp inh | Tau fibril FP
N#CC(C#N)=Cc1c(N2CCN(c3ccccc3)CC2)nc2ccccn2c1=O | nt | ? | 0 | nt | 8% | nt
COC(=O)[C@@]1(Cc2ccc(OC)cc2)[C@H]2c3cc(C(=O)N(C)C)n(CCc4ccc(OC)c(Br)c4)c3C[C@H]2CN1C(=O)c1ccccc1 | -17% | 40µM* | 2 | ? | -7% | -4%
CC1=C(c2ccc(F)cc2)S(=O)(=O)NC1=NCc1ccccc1Cl | -12% | 4%[59 µM] | nt | -4% | nt | -2%
O=C(NNc1c(F)c(F)cc(F)c1F)c1ccc(Cl)nc1 | nt | 50µM* | 1 | nt | 12% | nt
O=S(=O)(Nc1ccc(C(F)(F)F)cc1)c1ccc2c(c1)OCCO2 | ? | 5%[59 µM] | nt | -16% | nt | ?
OCCCN1CCN(CCOc2ccccc2-c2ccccc2)CC1 | 7% | 22%[59 µM] | 1 | -2% | 1% | 8%
O=C(Nc1ncc(S(=O)(=O)c2ccc([N+](=O)[O-])cc2)s1)c1cccnc1 | ? | 50µM* | 7 | nt | 5% | -7%
O=C(N/N=C/c1c[nH]c2ccccc12)c1[nH]c2ccc(Br)cc2c1-c1ccccc1 | 4µM*[quencher] | 21%[59 µM] | 2 | ? | 33% | -13%
Cc1ccccc1C(=O)Nc1ccccc1N1CCCCC1 | -2% | 277% | 8 | -2% | -6% | 3%
CCOc1ccc(N2C(=O)CC(N3CCN(c4ccc([N+](=O)[O-])cc4)CC3)C2=O)cc1 (centres undefined) | nt | 7.9µM* | 1 | nt | -13% | nt
O=C(NCCc1ccccc1)c1ccc2c(c1)nc1n2CCOC1 | 1% | -1%[59 µM] | nt | ? | nt | -3%
Cc1ccc(C(=O)N2CCCc3ccccc32)c(F)c1F | nt | -6%[0.501 µM] | -2 | nt | 10% | nt
S=C(c1c[nH]c2ccccc12)N1CCOCC1 | -1% | 11µM* | 11 | -3% | 22µM* | -4%
CN(C)CCC(=O)c1ccc(Cl)cc1 | 4% | 6.3µM* | 4 | ? | -4% | ?
Cc1ccc(OCC(=O)Nc2ccc(S(=O)(=O)N3CCN(C)CC3)cc2)cc1 | -15% | 11µM* | 1 | -13% | 7% | -5%
O=c1nc(Nc2ccc(Br)cc2)sc2ccc([N+](=O)[O-])cc12 | ? | ? | -1 | ? | ? | -10%
CC(C)N(Cc1ccccc1)C(=O)c1nc(-c2ccc(Cl)cc2)n2c1CCCCC2 | 2% | ? | nt | -2% | nt | -7%
Cc1ccc(OCC(=O)Nc2ccc(OCc3cc(=O)n4ccsc4n3)cc2)cc1C | -3% | 28%[59 µM] | nt | ? | nt | 1%
COc1ccc(-c2n[nH]c(C)c2-c2cnn(-c3ccccc3)c2)c(O)c1C | 13µM*[quencher] | ? | 0 | ? | 18% | ?
O=C(COc1ccccc1)Nc1ccc(S(=O)(=O)N2CCCCCC2)cc1 | ? | -5%[12.7 µM] | 2 | -13% | 17% | -12%
CC(C)(C)c1ccc(OCCCNC2CCCC2)cc1 | 1% | 11µM* | 0 | -3% | -5% | -2%
COc1ccc(-n2c(O)c(/C=N/NS(=O)(=O)c3ccc(C)c([N+](=O)[O-])c3)c3ccccc3c2=O)cc1OC | -23% | 1%[12.7 µM] | 7 | ? | 12% | -2%
CCCCC1CCC(C(=O)N2CC(=O)Nc3ccc(F)cc3C2c2ccc(F)cc2)CC1 (centres undefined) | -28% | -2%[59 µM] | nt | ? | nt | -12%
Cc1nn(S(=O)(=O)c2ccc(C(C)(C)C)cc2)c(C)c1S(=O)(=O)N1CCCCCC1 | 2% | -3%[59 µM] | nt | -3% | nt | -4%
COc1ccc(C(=O)Nc2cnc(NC(=O)c3cccs3)cc2C)cc1 | nt | -7% | 2 | nt | 15% | nt
C/C(CCN1CCCCc2nc(C)c(C)cc21)=N\O[C@@H](C)c1cn([C@H](CO)Cc2ccccc2)nn1 | -8%[11.6 µM] | ? | 2 | -11%[11.5 µM] | 12% | 3%[11.6 µM]
